In PubChem BioAssay (Tox21):
Several values for one entry are separate records, joined by “and”; a condition that tells them apart may be missing. Identical values can stand only once. Where a structure was tested more than once in an assay, its records may differ in their call. Activity calls are given as the source filed them. Where a call stands in place of a potency, no number is given. Unless noted, calls come from the whole dose curve; as a rule, active = well fitted curve in the direction sought with a large enough effect in the repeat runs; inconclusive = weak or mixed curves; inactive = no such curve, though single readings can be large; an effect the other way counts as inactive or inconclusive.

Assays:
[1] = qHTS assay to identify small molecule antagonists of the glucocorticoid receptor (GR) signaling pathway - cell viability counter screen (AID 720693); note: nearly all actives have a fitted effect of over 55% in size
[2] = qHTS assay for identifying genotoxic compounds that show differential cytotoxicity against isogenic chicken DT40 cell lines with known DNA damage response pathways - wild type cell line (AID 743012); note: nearly all actives have a fitted effect of over 60% in size; note: potency is the fitted concentration of half-maximal effect
How it was run: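 Wild-type DT40 cells (300/well) exposed to compounds for 40 hours at 37 C/5% CO2. Viability read by CellTiter-Glo luminescence after 30 min at room temperature.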

[3] = qHTS assay for identifying genotoxic compounds that show differential cytotoxicity against isogenic chicken DT40 cell lines with known DNA damage response pathways - Rev3 mutant cell line (AID 743014); note: nearly all actives have a fitted effect of over 55% in size; note: potency is the fitted concentration of half-maximal effect
[4] = qHTS assay for identifying genotoxic compounds that show differential cytotoxicity against isogenic chicken DT40 cell lines with known DNA damage response pathways - Rad54/Ku70 mutant cell line (AID 743015); note: nearly all actives have a fitted effect of over 60% in size; note: potency is the fitted concentration of half-maximal effect
[5] = qHTS assay to identify small molecule antagonists of the androgen receptor (AR) signaling pathway - cell viability counter screen (AID 743033; note: nearly all actives have a fitted effect of over 45% in size; note: potency is the fitted concentration of half-maximal effect)
[6] = qHTS assay to identify small molecule antagonists of the androgen receptor (AR) signaling pathway using the MDA cell line - cell viability counter screen (AID 743041; note: nearly all actives have a fitted effect of over 45% in size; note: potency is the fitted concentration of half-maximal effect)
How it was run: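 Cells were plated at 3,000 per well and left 5 h. Compounds in DMSO were then pinned in, followed by R1881. After 16 h at 37C, CellTiter-Fluor fluorescence gave viability.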

[7] = qHTS assay to identify small molecule antagonists of the thyroid receptor (TR) signaling pathway - cell viability counter screen (AID 743064); note: nearly all actives have a fitted effect of over 50% in size; note: potency is the fitted concentration of half-maximal effect
How it was run: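 Viability of T3-stimulated (1 nM final) GH3.TRE-Luc cells is measured by CellTiter-Fluor fluorescence after 23.5 h compound exposure at 37 °C plus 30 min reagent incubation.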

[8] = qHTS assay to identify small molecule antagonists of the thyroid receptor (TR) signaling pathway (AID 743065); note: nearly all actives have a fitted effect of over 55% in size; note: potency is the fitted concentration of half-maximal effect
How it was run: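 Antagonism measured as loss of luciferase signal in GH3 cells stably carrying a TRE-luciferase reporter, co-treated with compound and T3 (1 nM final) for 23.5 h at 37 C. Viability was read in the same well by CellTiter-Fluor.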

[9] = test system: thyroid hormone receptor (rat, GH3 cells); test: qHTS assay to identify small molecule agonists of the thyroid receptor (TR) signaling pathway (AID 743066; calls by dose curve)
[10] = target: Estrogen receptor (Homo sapiens) (UniProt P03372); test: qHTS assay to identify small molecule antagonists of the estrogen receptor alpha (ER-alpha) signaling pathway (AID 743069; active = well fitted curve in the direction sought with a large enough effect in the signal ratio in the repeat runs, not every such curve was filed as active; inconclusive = weak or mixed curves, or effect the other way; inactive = no such curve, though single readings can be large or run the other way; the % refers to the signal ratio; note: potency is the fitted concentration of half-maximal effect)
How it was run: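 ER-alpha-UAS-bla GripTite HEK293 line; 2% charcoal-stripped FBS overnight; plated, 4 hr 37C/5% CO2; cpd in DMSO + 17beta-estradiol, 18 hr 37C; LiveBLAzer B/G FRET substrate 2 hr RT; fluorescence intensity.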

[11] = qHTS assay to identify small molecule antagonists of the estrogen receptor alpha (ER-alpha) signaling pathway - cell viability counter screen (AID 743074; calls by dose curve;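 note: HEK293 cells carrying ER-alpha-UAS-bla reporter stimulated with 17beta-estradiol; nearly all actives have a fitted effect of over 45% in size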)
[12] = target: Estrogen receptor (Homo sapiens) (UniProt P03372); test: qHTS assay to identify small molecule agonists of the estrogen receptor alpha (ER-alpha) signaling pathway (AID 743075; calls by dose curve;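 note: HEK293 GripTite cells with ER-alpha and UAS-driven beta-lactamase reporter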)
[13] = target: Estrogen receptor (Homo sapiens) (UniProt P03372); test: qHTS assay to identify small molecule agonists of the estrogen receptor alpha (ER-alpha) signaling pathway using the BG1 cell line (AID 743079); note: nearly all actives have a fitted effect of over 20% in size
[14] = qHTS assay to identify small molecule antagonists of the estrogen receptor alpha (ER-alpha) signaling pathway using the BG1 cell line (AID 743080; calls by dose curve;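 note: BG1 cells stimulated with 17beta-estradiol alongside compound; series mostly up to about 70 µM; nearly all actives have a fitted effect of over 25% in size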)
How it was run: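 Readout is ONE-Glo luminescence, taken 30 min at room temperature after reagent addition, preceded by a CellTiter-Fluor viability read; BG1-Luc-4E2 cells had received compound and 17beta-estradiol for 21.5 h at 37 C.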

[15] = qHTS assay to identify small molecule antagonists of the estrogen receptor alpha (ER-alpha) signaling pathway using the BG1 cell line - cell viability counter screen (AID 743081);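 note: compound given together with 17beta-estradiol as the ER stimulus; nearly all actives have a fitted effect of over 45% in size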; note: potency is the fitted concentration of half-maximal effect
Aromatase (Homo sapiens) = Aromatase (Homo sapiens) (UniProt P11511); test: qHTS assay to identify aromatase inhibitors (AID 743083); note: nearly all actives have a fitted effect of over 55% in size; note: potency is the fitted concentration of half-maximal effect
[16] = target: Androgen receptor (Homo sapiens) (UniProt P10275); test: qHTS assay to identify small molecule antagonists of the androgen receptor (AR) signaling pathway (AID 743035; active = well fitted inhibition curve with a large enough effect in the signal ratio in the repeat runs, not every such curve was filed as active; inconclusive = weak or mixed curves, or effect the other way; inactive = no such curve, though single readings can be large or run the other way; the % refers to the signal ratio)
How it was run: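 HEK293 cells stably carrying UAS-beta-lactamase reporter, 2,000/well, given compounds plus R1881 agonist and incubated 16 h at 37C. LiveBLAzer B/G FRET substrate then added for 2 h at room temperature before fluorescence reading.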

[17] = target: Androgen receptor (Homo sapiens) (UniProt P10275); test: qHTS assay to identify small molecule agonists of the androgen receptor (AR) signaling pathway (AID 743036; active = well fitted activation curve with a large enough effect in the signal ratio in the repeat runs, with a control signal flat, not every such curve was filed as active; inconclusive = weak or mixed curves, or effect the other way; inactive = no such curve, though single readings can be large or run the other way; the % refers to the signal ratio)
How it was run: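 Screening used 2,000 AR-bla HEK293 cells per well, treated 16 h at 37C with test compounds in DMSO alongside positive and DMSO-only controls; beta-lactamase activity was then read by LiveBLAzer B/G FRET fluorescence after 2 h at room temperature.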

[18] = target: Androgen receptor (Homo sapiens) (UniProt P10275); test: qHTS assay to identify small molecule agonists of the androgen receptor (AR) signaling pathway using the MDA cell line (AID 743040; note: nearly all actives have a fitted effect of over 20% in size)
How it was run: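 Cells plated, 5 h at 37C/0% CO2; compound or DMSO pinned; 16 h at 37C; ONE-Glo added; luminescence measured after 30 min at room temperature. Reporter line: MDA-kb2 with MMTV-luciferase responsive to AR and GR.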

[19] = target: Androgen receptor (Homo sapiens) (UniProt P10275); test: qHTS assay to identify small molecule antagonists of the androgen receptor (AR) signaling pathway using the MDA cell line (AID 743042; note: nearly all actives have a fitted effect of over 55% in size)
How it was run: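 Antagonist mode: compounds plus R1881 agonist added to MDA-kb2 AR-luc cells, incubated 16 h at 37C. Luciferase reporter luminescence quantified, with multiplexed CellTiter-Fluor readout for cell viability.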

Chain of Estrogen receptor (Homo sapiens) (P03372 whole entry, looked up): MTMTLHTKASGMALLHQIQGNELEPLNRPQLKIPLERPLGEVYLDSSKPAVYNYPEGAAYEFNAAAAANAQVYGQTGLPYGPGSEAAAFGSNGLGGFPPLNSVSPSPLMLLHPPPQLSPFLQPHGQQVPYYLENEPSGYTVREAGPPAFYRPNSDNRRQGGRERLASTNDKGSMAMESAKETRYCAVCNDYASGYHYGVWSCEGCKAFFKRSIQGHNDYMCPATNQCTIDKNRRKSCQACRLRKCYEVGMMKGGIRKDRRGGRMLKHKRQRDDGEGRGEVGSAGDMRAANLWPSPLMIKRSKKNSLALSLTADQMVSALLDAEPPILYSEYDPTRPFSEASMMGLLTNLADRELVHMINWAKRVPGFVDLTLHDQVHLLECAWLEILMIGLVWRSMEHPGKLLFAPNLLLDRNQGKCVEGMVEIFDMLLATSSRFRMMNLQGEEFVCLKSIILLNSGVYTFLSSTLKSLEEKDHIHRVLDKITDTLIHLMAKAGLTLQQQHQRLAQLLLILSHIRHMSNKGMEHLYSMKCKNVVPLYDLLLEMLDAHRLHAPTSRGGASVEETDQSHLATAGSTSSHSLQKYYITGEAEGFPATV
Chain of Androgen receptor (Homo sapiens) (P10275 whole entry, looked up): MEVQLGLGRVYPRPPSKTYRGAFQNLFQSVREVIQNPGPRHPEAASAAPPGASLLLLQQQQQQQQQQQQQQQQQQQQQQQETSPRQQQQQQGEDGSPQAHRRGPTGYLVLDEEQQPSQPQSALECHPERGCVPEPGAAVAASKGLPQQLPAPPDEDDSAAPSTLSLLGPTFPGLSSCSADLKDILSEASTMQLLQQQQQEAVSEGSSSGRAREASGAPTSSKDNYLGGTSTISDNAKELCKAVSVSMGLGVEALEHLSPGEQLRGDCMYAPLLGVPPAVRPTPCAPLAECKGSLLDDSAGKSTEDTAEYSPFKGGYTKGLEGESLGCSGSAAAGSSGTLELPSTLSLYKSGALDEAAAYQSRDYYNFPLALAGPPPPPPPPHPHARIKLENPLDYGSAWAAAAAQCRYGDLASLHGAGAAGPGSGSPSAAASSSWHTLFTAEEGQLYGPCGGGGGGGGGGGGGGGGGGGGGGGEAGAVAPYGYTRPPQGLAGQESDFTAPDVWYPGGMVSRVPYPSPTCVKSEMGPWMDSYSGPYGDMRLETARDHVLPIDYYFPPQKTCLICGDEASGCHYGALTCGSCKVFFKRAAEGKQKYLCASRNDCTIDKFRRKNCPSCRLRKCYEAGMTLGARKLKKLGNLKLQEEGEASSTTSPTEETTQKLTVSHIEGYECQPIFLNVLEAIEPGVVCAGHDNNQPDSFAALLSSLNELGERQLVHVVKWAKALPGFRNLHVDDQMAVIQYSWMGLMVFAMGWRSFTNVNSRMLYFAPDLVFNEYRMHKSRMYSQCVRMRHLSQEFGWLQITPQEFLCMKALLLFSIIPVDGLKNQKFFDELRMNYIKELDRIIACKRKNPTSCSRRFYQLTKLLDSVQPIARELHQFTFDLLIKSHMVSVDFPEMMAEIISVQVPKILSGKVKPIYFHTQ
Chain of Aromatase (Homo sapiens) (P11511 whole entry, looked up): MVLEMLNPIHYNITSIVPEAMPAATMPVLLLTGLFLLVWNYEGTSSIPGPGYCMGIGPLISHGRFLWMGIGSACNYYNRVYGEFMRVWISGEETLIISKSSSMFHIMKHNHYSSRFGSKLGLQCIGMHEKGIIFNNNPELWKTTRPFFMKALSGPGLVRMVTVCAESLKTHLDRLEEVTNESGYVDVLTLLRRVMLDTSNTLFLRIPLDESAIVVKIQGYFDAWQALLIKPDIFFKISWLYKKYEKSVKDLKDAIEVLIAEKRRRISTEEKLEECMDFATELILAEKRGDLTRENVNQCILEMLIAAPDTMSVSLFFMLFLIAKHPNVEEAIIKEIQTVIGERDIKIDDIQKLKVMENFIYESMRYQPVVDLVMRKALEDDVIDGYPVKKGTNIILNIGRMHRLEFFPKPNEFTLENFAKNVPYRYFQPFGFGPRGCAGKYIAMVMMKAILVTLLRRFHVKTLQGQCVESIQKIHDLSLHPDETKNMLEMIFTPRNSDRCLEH

| SMILES | Potency [1] | Potency [2] | Potency [3] | Potency [4] | Potency [5] | Potency [6] | Potency [7] | Potency [8] | outcome [9] | Potency [10] | Potency [11] | Potency [12] | Potency [13] | Potency [14] | Potency [15] | Potency (Aromatase (Homo sapiens)) | outcome [16] | outcome [17] | outcome [18] | outcome [19] |
| --- | --- | --- | --- | --- | --- | --- | --- | --- | --- | --- | --- | --- | --- | --- | --- | --- | --- | --- | --- | --- |
| CC(=O)Nc1ccc(C(=O)O)cc1 | inactive | inactive | inactive | inactive | inactive | inactive | inactive | inactive | inactive | inactive | inactive | inactive | inactive | inactive | inactive | inactive |  |  |  |  |
| NC(=O)/N=N/C(N)=O | inactive | inactive | inactive | inactive | inactive | inactive | inactive | inactive | inactive | inactive |  | inactive | inactive | inactive | inactive | inactive |  |  |  |  |
| ClC1=C(Cl)C(Cl)(Cl)C(Cl)=C1Cl | inactive | inactive and 770 nM (active) | inactive and 864 nM (active) | inactive and 770 nM (active) | inactive | inactive | inactive | 54.5 µM (active) | inactive | inactive |  | inactive | inactive | inactive | inactive | inactive and 48.6 µM (active) |  |  |  |  |
| O=Nc1ccc(O)cc1 | inactive | inactive | inactive | inactive | inactive | inactive | inactive | inactive | inactive | inactive | inactive | inactive | inactive | inactive | inactive | inactive | inactive | inactive | inactive | inactive |
| Cn1c([N+](=O)[O-])cnc1COC(N)=O | inactive | inactive | inactive | inactive | inactive | inactive | inactive | inactive | inactive | inactive | inactive | inactive | inactive | inactive | inactive | inactive |  |  |  |  |
| S=c1nc[nH]c2nc[nH]c12 | inactive | 23.7 µM (active) | 53.1 µM (active) | inactive | 5.36 µM (active) | inactive | inactive | inactive | inactive |  |  | inactive | inactive |  | inactive | inactive |  |  |  |  |
| C=C1C2CCC(C2)C1(C)C (stereo not drawn) | inactive | inactive | inactive | inactive | inactive | inactive | inactive | inactive | inactive | inactive | inactive | inactive | inactive | inactive | inactive | inactive |  |  |  |  |
| CCc1ccc(O)cc1 | inactive | inactive | inactive | inactive | inactive | inactive | inactive | inactive | inactive |  | inactive |  |  |  | inactive | inactive | inactive | inactive | inactive | inactive |
| CC1(C)CC(N=C=O)CC(C)(CN=C=O)C1 (stereo not drawn) | inactive | inactive | inactive | inactive | inactive | inactive | inactive | inactive | inactive | inactive | inactive | inactive | inactive | inactive | inactive | inactive |  |  |  |  |
| CCCCC(CC)C(=O)OCCOCCOCCOC(=O)C(CC)CCCC (stereo not drawn) | inactive | 21.7 µM (active) | inactive and 19.3 µM (active) | inactive | inactive | inactive |  | inactive | inactive | inactive | inactive | inactive | inactive | inactive | inactive | inactive | inactive | inactive | inactive | inactive |
| CCCCCCC(C)(C)S | inactive | inactive | inactive | inactive | inactive | inactive | inactive | inactive | inactive |  | inactive |  |  |  | inactive | inactive |  |  |  |  |
| NS(=O)(=O)c1cc2c(cc1Cl)NC=NS2(=O)=O | inactive | inactive | inactive | inactive | inactive | inactive | inactive | inactive | inactive | inactive |  | inactive | inactive | inactive | inactive | inactive |  |  |  |  |
| CCCCCCCCCCCCOCC1CO1 (stereo not drawn) | inactive | inactive | inactive | inactive | inactive | inactive | inactive | inactive | inactive | inactive | inactive | inactive | inactive | inactive | inactive | inactive |  |  |  |  |
| CN(C)c1ccc(C(=N)c2ccc(N(C)C)cc2)cc1 | inactive | 5.38 µM (active) and 11.7 µM (active) | 2.4 µM (active) and 8.31 µM (active) | 3.81 µM (active) and 11.7 µM (active) | 34.2 µM (active) and 37.4 µM (active) | 60.4 µM (active) | 53.8 µM (active) and 26.3 µM (active) | 7.6 µM (active) and 7.4 µM (active) | inactive | 37.4 µM [inconclusive] (active) |  | inactive |  |  | 30.3 µM (active) and 14.8 µM (active) |  |  |  |  |  |
| OC1CCCC1 | inactive | inactive | inactive | inactive | inactive | inactive | inactive | inactive | inactive | inactive | inactive | inactive | inactive | inactive | inactive | inactive |  |  |  |  |
